Reference: the supplement of paper PMC6555819

What was measured:
Experiment in all cases: PBM binding z-score (relative to random genomic background probes); higher = stronger binding; sequences stand for … in GC…GCGATTGACAGCGTAGAATGAAGG
[1] = tested on: PPARg:RXRa DBDmut IVT, anti-RXR (DBD mutation: RXRa K156A/R161A, NR concentration 270 nM, RXRa partner concentration 90 nM)
How it was run: (§1)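 Probes were double-stranded and carried 34-nt variable regions with direct-repeat seeds, single-nucleotide variants, half-site ablations and random human genomic background sequences, printed on custom Agilent 4×180K protein-binding microarrays. Arrays were incubated 1 h with ligand-free nuclear receptor dimers in PBS pH 7.4, 2% milk, 0.02% Triton X-100, 1 mM DTT, 0.2 mg/mL BSA and 0.4 mg/ml salmon testes DNA. Antibodies against each partner (one per run) detected binding, and scanned fluorescence was regression-normalized. Binding z-scores use the random background probes as reference.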

[2] = tested on: PPARg:RXRa IVT, anti-PPARg (NR concentration 270 nM, RXRa partner concentration 90 nM)
How it was run: as §1

[3] = tested on: PPARg DBDmut:RXRa IVT, anti-PPARg (DBD mutation: PPARg1 K132A/R137A, NR concentration 270 nM, RXRa partner concentration 90 nM)
How it was run: as §1

[4] = tested on: PPARg DBDmut IVT, anti-PPARg (DBD mutation: PPARg1 K132A/R137A, NR concentration 270 nM)
How it was run: as §1

[5] = tested on: PPARg homodimer (NR concentration 180 nM)
How it was run: as §1

[6] = tested on: PXR:RXRa (NR concentration 270 nM, RXRa partner concentration 90 nM)
How it was run: as §1

[7] = tested on: PXR homodimer (NR concentration 270 nM)
How it was run: as §1

[8] = tested on: RARa:RXR (NR concentration 270 nM, RXRa partner concentration 90 nM)
How it was run: as §1

[9] = tested on: RARa homodimer (NR concentration 270 nM)
How it was run: as §1

[10] = tested on: RARb:RXRa (NR concentration 270 nM, RXRa partner concentration 90 nM)
How it was run: as §1

[11] = tested on: RARb homodimer (NR concentration 270 nM)
How it was run: as §1

[12] = tested on: RARg:RXRa (NR concentration 270 nM, RXRa partner concentration 90 nM)
How it was run: as §1

[13] = tested on: RARg homodimer (NR concentration 270 nM)
How it was run: as §1

[14] = tested on: RXRa DBDmut IVT, anti-RXR (DBD mutation: RXRa K156A/R161A, NR concentration 90 nM)
How it was run: as §1

[15] = tested on: RXRa homodimer (NR concentration 180 nM)
How it was run: as §1

[16] = tested on: THRa:RXRa (NR concentration 90 nM, RXRa partner concentration 90 nM)
How it was run: as §1

[17] = tested on: THRa homodimer (NR concentration 90 nM)
How it was run: as §1

[18] = tested on: VDR:RXRa (NR concentration 270 nM, RXRa partner concentration 90 nM)
How it was run: as §1

[19] = tested on: VDR homodimer (NR concentration 270 nM)
How it was run: as §1

Sequence	PBM binding z-score [1]	PBM binding z-score [2]	PBM binding z-score [3]	PBM binding z-score [4]	PBM binding z-score [5]	PBM binding z-score [6]	PBM binding z-score [7]	PBM binding z-score [8]	PBM binding z-score [9]	PBM binding z-score [10]	PBM binding z-score [11]	PBM binding z-score [12]	PBM binding z-score [13]	PBM binding z-score [14]	PBM binding z-score [15]	PBM binding z-score [16]	PBM binding z-score [17]	PBM binding z-score [18]	PBM binding z-score [19]
CAAACTAGGTCAAGGTCCAAGTCGGTTTGTGCCA	8.66	8.37	3.91	1.65	2.64	1.63	-0.0807	2.31	0.849	4.18	3.59	3.87	5.33	1.76	3	3.18	1.67	2.18	1.7
AGTCAAAGTTCATCTAGGTAGCGTAAGATATGCT	0.422	2.98	1.02	1.02	2.55	4.98	6.74	3.75	1.85	4.8	3.79	5.6	5.81	4.63	4.48	2.62	-0.478	4.94	5.34
GATACAGGGTCAGCTAGAGGCCAGACTATGGAAA	1.46	2.29	-0.0728	0.0438	1.82	2.88	0.12	4.3	0.752	3.97	3.59	6.62	4.83	0.964	4.23	3.1	0.411	3.23	0.781
TGAATGAGGTTAAAGATCAGGGATCGTGGCGTCG	2.1	3.36	0.927	0.328	2.57	1.75	-0.845	3.09	-0.37	1.85	0.409	2.25	1.11	0.89	3.63	2.33	0.0472	1.85	-0.0606
ACTATTAGTTGACTTAGGGCACCCGATACGACGC	0.28	0.339	1.12	1.59	0.282	-0.159	0.392	0.226	1.18	0.663	0.58	0.574	0.897	0.79	0.316	0.993	0.664	0.0637	0.399
AGAATGAGGTTAAGATCAGGGGAACAGAATACAT	3.34	2.63	1.57	0.78	1.05	1.43	0.765	2.02	0.798	1.95	1.37	2.14	1.59	1.58	2.52	2.8	1.34	1.33	0.727
CTCGAAAGGTCGTGCTCATGTGAGTATACCAAAC	1.04	1.63	0.526	0.798	1.16	3.17	0.0761	4.03	0.231	4.13	2.68	4.43	3.69	2.15	5.19	2.45	0.174	3.36	0.995
ATATGTAGGTTAGCTGCGGTCATTCAGACTAGGC	6.89	6.05	1.21	1.12	0.698	3.39	0.151	1.21	0.221	1.88	2.02	1.43	1.83	0.343	0.968	4.05	0.202	2.23	0.904
GCTGCTAGGTCAACTGATGGTAAGCTAAAGCTCG	5.03	3.79	-0.843	-0.572	1.33	1.29	-0.824	2.02	0.282	4.06	2.98	4.25	4.92	1.14	2.73	2.9	0.776	1.23	-0.0201
TCTTGCAGATCAATAGAGGTTAAGAAAGTGCGCT	0.862	0.37	0.336	-0.0409	-0.12	3.03	0.036	1.91	-0.478	0.805	1.01	0.797	0.305	0.292	1.37	2.42	-0.532	1.79	-0.0844
ACTCGGAGGACAAAGGTCCGAGCTACGCCAGTGA	0.177	0.313	-0.996	-0.635	-0.36	-0.365	-0.238	-0.334	-0.387	1.29	0.57	0.663	0.927	0.364	0.0174	0.646	-0.259	-0.323	-0.261
TCATATAGGTAAAAGGCGAAAGTCGGTGTGGTAA	3.92	3.21	0.28	0.103	0.768	0.309	0.159	0.628	0.926	0.164	-0.139	0.0161	-0.195	1.51	0.665	-0.0856	-0.0858	0.679	0.0813
GCATATAGGAAATACAAGGTGAAAGTCCGATTGT	-0.0437	0.645	-0.0022	0.353	0.365	0.166	0.0769	0.702	0.755	0.29	0.623	0.263	0.484	0.294	0.281	1.94	0.81	-0.189	-0.126
TCATATAGGTAAACGGGTGAAAGTCCGTAAGTTA	4.54	4.35	1.22	1.51	0.689	0.621	0.241	0.612	0.587	0.567	0.485	0.423	0.128	1.05	1.03	0.421	-0.157	1.16	0.053
GGAACGAGGGCATTCGAGTCGATAGCATGGCGAT	2.96	2.19	-0.0559	-0.671	-0.141	1.5	0.546	0.428	-0.54	1.48	0.222	1.01	1.35	3.2	0.622	2.5	-0.885	1.99	1.87
